Laboratory results as given in PubChem BioAssay AID1508602 (The Scripps Research Institute Molecular Screening Center, 2020).
Where “and” joins values, the source holds several entries; their conditions need not be identical. Equal values may be shown once. Screen size: about 650,000 compounds; about 6,800 (1%) were called active. The entries come from a sample that favours actives as a whole. A number with no mark means an inactive call. Rule as the data show it: active = activation above about 4.9%; inactive = the rest.

Each compound was assayed against G-protein coupled receptor 151 (Homo sapiens) (UniProt Q8TDV0) (assay: activators of human GPR151, primary screen, cell-based, PathHunter beta-arrestin, luminescence (AID 1508602;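 also: 0% = median of compound wells and 100% = cells with positive control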)). Details: PathHunter beta-arrestin GPR151 cells, at 11.2 µM, stronger effect = higher value.
G-protein coupled receptor 151 (Homo sapiens), sequence (Q8TDV0 whole entry, looked up): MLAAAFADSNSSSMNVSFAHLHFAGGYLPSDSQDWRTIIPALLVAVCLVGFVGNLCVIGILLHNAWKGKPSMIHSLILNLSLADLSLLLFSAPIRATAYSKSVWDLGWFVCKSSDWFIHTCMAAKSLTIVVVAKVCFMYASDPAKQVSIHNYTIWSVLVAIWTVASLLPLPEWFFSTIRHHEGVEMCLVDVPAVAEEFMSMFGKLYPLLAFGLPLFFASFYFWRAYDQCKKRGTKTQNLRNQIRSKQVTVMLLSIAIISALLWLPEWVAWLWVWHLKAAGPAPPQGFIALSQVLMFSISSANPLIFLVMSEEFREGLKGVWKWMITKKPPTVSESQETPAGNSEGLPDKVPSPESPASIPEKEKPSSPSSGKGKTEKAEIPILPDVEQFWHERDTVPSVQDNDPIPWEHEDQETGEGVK
In the case of `O=C(O)c1cc(N=Cc2cccnc2)ccc1O`, the activation is reported as 0.982%. With `Cc1cccc(NC(=O)CN2C(=O)S/C(=C\c3ccc(Br)s3)C2=O)c1` the activation was 1.12%. With `COc1cccc(C(=O)NC(=S)Nc2ccc(OC)cc2OC)c1` the activation was 10.4% (active). `CC(C)CNc1nc2c(c(=O)[nH]c(=O)n2C)n1CC(C)O` (stereo unspecified) was tested, and the activation was 5.96% (active). `CCCn1ncc(CN2CCN(C3CCN(C(C)C)CC3)C(CCO)C2)c1C` (stereo unspecified) gave an activation of 1.43%. `Cn1c(SCC(=O)NCc2cccs2)nnc1C1CC1` showed an activation of 0.896%. For `CCSc1nc2sccn2c(=O)c1C(=O)NC(Cc1ccccn1)C(F)(F)F` (stereo unspecified), the activation was 4.95% (active). In the case of `COc1ccc([N+](=O)[O-])cc1N1C(=O)c2ccc(-c3nc4ccccc4c(=O)o3)cc2C1=O`, the activation is reported as 2.31%. Compound `CC(C)(C)c1ccc(C2/C(=C(/O)c3ccccc3)C(=O)C(=O)N2c2ccc(OCC(=O)O)cc2)cc1` (stereo unspecified) has an activation of -0.849%. In the case of `CN1CCC[C@@H]1CCOC(C)(c1ccccc1)c1ccc(Cl)cc1` (stereo partly specified), the activation is reported as -2.7% and 3.67%. For `COC(=O)CN(C)C(=O)CC1C(=O)NCCN1Cc1ccc(OC)c(OC)c1` (stereo unspecified), the activation was -0.568%. In the case of `CCC(CC)C(=O)Nc1cccc(C(=O)Nc2ccccc2C(=O)NC(C)C)c1`, the activation is reported as 0.373%. In the case of `CC(C)c1ccc(Nc2nccn3c(-c4cccc(CO)c4)cnc23)cc1`, the activation is reported as 7.31% (active). With `CC(C)=CCC/C(C)=C/C=N/Nc1ccc(S(N)(=O)=O)cc1[N+](=O)[O-]` the activation was 1%. For `CC(/C=N\NC(=O)CSc1nc(C)cc(C)n1)=C\c1ccccc1`, the activation was 9.38% (active). In the case of `O=C(Nc1ccc(NC(=O)c2cccnc2Cl)cc1)c1ccco1`, the activation is reported as 0.162%. `COc1ccc(CCn2c(-c3ccc(S(=O)(=O)N4CCOCC4)cc3)csc2=Nc2cccc(C(F)(F)F)c2)cc1OC` gave an activation of 0.281%. `CCN(CC)C(=O)C1CCCN(c2nc(NCc3cccc(C(F)(F)F)c3)c3cc(OC)c(OC)cc3n2)C1` (stereo unspecified) gave an activation of -0.297%. Work on `Cc1ccc(N=Cc2c(NCc3ccco3)nc3c(C)cccn3c2=O)cc1` yielded an activation of -0.949%. Work on `COC(=O)c1c(NC(=O)c2ccc(Cl)c(Cl)c2)sc2c1CCCC2` yielded an activation of 0.167%. With `CCc1ccc2[nH]c3nc(SCC#N)nnc3c2c1` the activation was -0.711%. Work on `O=C1CC(Cc2ccccc2)C(=O)N1c1ccc(Cl)cc1` (stereo unspecified) yielded an activation of 0.299%. Work on `Cc1cc(N2CCOCC2)ccc1/C=C1\C(=O)NC(=S)N(c2ccccc2)C1=O` yielded an activation of 0.368%. For `COc1cc(C=O)ccc1OCCOc1ccc(C=O)cc1OC`, the activation was -1.4%. With `Cc1cc(C)c(/C=N/NC(=O)c2nnn(-c3nonc3N)c2CN(C)C)c(C)c1` the activation was -0.818%. In the case of `COc1ccc(COC(=O)C2=C(C)NC3=C(C(=O)CCC3)C2c2cccc([N+](=O)[O-])c2)cc1` (stereo unspecified), the activation is reported as -0.575%. `CCOC(=O)C1=C(C)N(Cc2ccco2)C(=O)C1(NC(=O)c1ccccc1)C(F)(F)F` (stereo unspecified) showed an activation of 0.126%. For `CSc1ncc(C(=O)Nc2ccc(F)cc2C)c(C)n1`, the activation was -0.309%. With `O=C1CSC(c2ccccc2Br)N1c1ccc(F)c(Cl)c1` (stereo unspecified) the activation was -1.29%. With `O=C(CNC(=O)c1ccc(NC2CC2)c([N+](=O)[O-])c1)Nc1ccc(F)c(F)c1F` the activation was 0.807%. For `O=C(Nc1cccc(Cl)c1)N(C1=NCCC1)c1ccc(Cl)cc1`, the activation was 0.148%. Compound `CCOC(=O)c1cc2cccnc2nc1C` has an activation of 0.721%. In the case of `COC(=O)Cn1ncc2c3ccccc3n(Cc3cccc(Cl)c3)c2c1=O`, the activation is reported as 4.95% (active). `CC(C)(C)c1ccc(OCCNC(=S)NC(=O)c2cncc(Br)c2)cc1` was tested, and the activation was 0.8%. `CCC1C(=O)NCCN1Cc1ccc2c(c1)CN(Cc1c[nH]c3ccccc13)CCO2` (stereo unspecified) was tested, and the activation was 5.37% (active). With `O=C(CN1C(=O)c2ccccc2C1=O)NC(c1ccccc1)c1ccc(Br)cc1` (stereo unspecified) the activation was 5.23% (active). For `COc1ccc(C=O)cc1OCc1ccc(F)cc1`, the activation was 4.92% (active). Compound `CCOC(=O)c1cccc(Nc2c(-c3ccccc3)c(=O)c2=O)c1` has an activation of -1.39%. Compound `Cc1ccc(C)c(NC(=O)CN2CCOCC2)c1` has an activation of -1.34%. `COc1ccc(OC)c(-c2cc(Cl)c3c(c2)CC(CNC(=O)CSC)O3)c1` (stereo unspecified) was tested, and the activation was 0.143%. Compound `CCN(CC)C(=O)C1c2ccccc2C(=O)N(CCOC)C1c1c[nH]c2ccccc12` (stereo unspecified) has an activation of -0.555%. In the case of `CCN(CC)CCN1C(=O)C(=O)/C(=C(\O)c2ccc(Cl)cc2)C1c1ccc([N+](=O)[O-])cc1` (stereo unspecified), the activation is reported as -0.703%. Compound `c1cnc(Nc2nc(NCc3cccnc3)c3ncn(C4CCCCC4)c3n2)nc1` has an activation of -0.529%. In the case of `CCc1ccc(CN2CCCC(CO)(Cc3cccc(OC)c3)C2)o1` (stereo unspecified), the activation is reported as 0.911%. In the case of `COc1ccc(C(=O)NCCc2ccc(F)cc2)cc1[N+](=O)[O-]`, the activation is reported as 0.474%. Work on `CNC(=O)c1c(NC(=O)c2cccc(OC)c2)sc2c1CCC2` yielded an activation of -0.776%. `COc1ccc(/C=C2\C(=O)NC(=O)N(c3ccc([N+](=O)[O-])cc3)C2=O)cc1OC` was tested, and the activation was -0.83%. With `C#CCN=Cc1c(O)n(CC)c(=S)n(CC)c1=O` the activation was -0.872%. For `COC(=O)[C@@H]1CC(O)CN1C(=O)C12CC3CC(CC(C3)C1)C2` (stereo partly specified), the activation was 6.17% (active). `C=CCOc1ccc(/C=C2\C(=O)N(c3ccc([N+](=O)[O-])cc3)N=C2c2ccccc2)cc1` showed an activation of -2.33%. `CCOc1ccc(C2C(C#N)=C(N)N(c3sc4c(c3C#N)CCCC4)C3=C2C(=O)CC(C)(C)C3)cc1` (stereo unspecified) was tested, and the activation was -0.802%. `CCOC(=O)c1c(NC(=O)CSc2nc3ccccc3[nH]2)sc2c1CCC2` was tested, and the activation was -0.467%. `CCCSc1nnc2c(n1)OC(c1cccc(Br)c1)Nc1ccccc1-2` (stereo unspecified) showed an activation of -0.594%. Compound `COc1ccc(CCNC(=S)Nc2c(C)n(C)n(-c3ccccc3)c2=O)cc1OC` has an activation of 0.54%. In the case of `Cc1ccc(-c2csc(Nc3ccccc3)n2)c(C)c1`, the activation is reported as 0.521%. Compound `CCCc1cc(=O)[nH]c2nnc(SCC(=O)Nc3cc(OC)ccc3OC)n12` has an activation of -0.547%. In the case of `OCc1ccccc1CNc1ccc(F)cc1`, the activation is reported as 10.3% (active). In the case of `O=C(CN1CCOCC1)Nc1c(Cl)cc(Cl)cc1Cl`, the activation is reported as 8.12% (active). Work on `Cc1cccnc1-c1ccc2c(c1)CC(CNC(=O)[C@@H]1CCC(=O)N1)O2` (stereo partly specified) yielded an activation of 0.168%. In the case of `COc1ccc(OC)c(C2=NOC(C(=O)Nc3cccc(O)c3)C2)c1` (stereo unspecified), the activation is reported as 1.6%. Compound `Cn1ncc2c(Nc3cccc4ccccc34)ncnc21` has an activation of 2.47%. For `Cc1ccc(C2=NN(C(=O)CCC(=O)O)C(c3ccc(C)cc3)C2)cc1` (stereo unspecified), the activation was -1.19%. `CCN1C(=O)S/C(=C/c2cccc(C(F)(F)F)c2)C1=O` showed an activation of 1.18%. `CCOC(=O)C1=CN(C)C=C(C(=O)OCC)C1c1ccc(OC)c(Br)c1` gave an activation of -0.344%. Compound `O=C1c2ccccc2C(=O)N1CNc1ccc(Cc2ccncc2)cc1` has an activation of -0.716%. For `c1ccc2sc(-c3cnc4ccc(NC5CCOCC5)nn34)cc2c1`, the activation was 5.94% (active). Compound `Cc1cccc(NC(=O)/C(=C\c2ccco2)NC(=O)c2ccccc2Br)c1` has an activation of 2.08%. `CC1CCCC(NCc2c(C(=O)O)n(Cc3ccc(F)cc3)c3ccccc23)C1C` (stereo unspecified) showed an activation of 0.786%. With `Cc1ccc2cc(C#N)c(SCCO)nc2c1` the activation was 6.39% (active). Work on `CC1=C(C(=O)Nc2ccc(Cl)cc2)C(c2ccc([N+](=O)[O-])cc2)n2nnnc2N1` (stereo unspecified) yielded an activation of 0.405%. With `CCc1ccc(-c2ccc(C3CCC(CC)CC3)cc2)nc1` (stereo unspecified) the activation was 10.7% (active). With `COc1ccc(C2/C(=C(\O)c3ccc(F)cc3)C(=O)C(=O)N2CCCN2CCOCC2)cc1` (stereo unspecified) the activation was 1.83%. `Cc1ccc2c(c1)N(CC(=O)N(Cc1ccccc1)Cc1ccc3c(c1)OCO3)C(=O)CO2` was tested, and the activation was 1.35%. `CC(=O)N(C)c1ccc(N=Cc2ccc3ccccc3c2)cc1` was tested, and the activation was -0.522%. In the case of `COc1ccc(C(=O)C2CCCN(S(=O)(=O)c3cccc(C)c3)C2)c(C)c1` (stereo unspecified), the activation is reported as 5.47% (active). `CC(C)c1ccc(N2C(=O)C3C(C2=O)C2(c4ccccc4)C(=O)C3(c3ccccc3)C(c3ccccc3)=C2c2ccccc2)cc1` (stereo unspecified) was tested, and the activation was 2.7%. In the case of `CCN(CC)c1nc(Nc2cc(OC)c(OC)c(OC)c2)nc(Nc2nc3ccccc3n2C)n1`, the activation is reported as -0.32%. For `N#Cc1cccc(S(=O)(=O)Nc2cccc(Br)c2)c1`, the activation was 0.99%. `COC(=O)CN1C(=O)c2cccnc2Oc2ccc(C)cc21` showed an activation of -1.68%. `CC(C)(C)C(=O)Nc1ccnn1C1CCN(Cc2ccccc2C(F)(F)F)CC1` was tested, and the activation was 0.711%. For `O=C(NCCOc1ccccc1)c1cnc(Nc2cccnc2)s1`, the activation was 0.0811%. In the case of `CC1=NN(c2cccc(Cl)c2)C(=O)/C1=C\c1ccc(F)cc1`, the activation is reported as -0.302%. `O=C1OC(/C=C/c2cccc(Cl)c2Cl)=NC/1=C\c1cccc([N+](=O)[O-])c1` gave an activation of 0.433%. `COc1cc(-c2ncnn2-c2ccc(Cl)cc2)ccc1OCc1ccccc1` showed an activation of -3.78%. With `CC(C)C(=O)NC(=S)Nc1ccccc1F` the activation was 6.35% (active). `Cn1c(=O)c2cc(C(=O)NCCCN3CCCCCC3)sc2c2ccccc21` showed an activation of 0.856%. `CCOC(=O)Cc1csc(NC(=O)c2ccc(NC(=O)CC)cc2)n1` showed an activation of -0.289%. Work on `Cn1c(CNc2ccc(F)cc2)c(C#N)c2ccccc21` yielded an activation of 0.294%. `C=CCn1cnc2sc(C)c(-c3ccc(Cl)cc3)c2c1=O` showed an activation of 1.23%. `COc1ccc(C(=O)Nc2sc3c(c2C(N)=O)CCCC3)cc1` was tested, and the activation was 5.12% (active). `CCOC(=O)NCCCN1CCN(c2ccccc2)CC1` gave an activation of 1.63%.
